Reference: PubChem BioAssay (NCI)
Values joined by “and” are separate entries in the source; they are usually repeats but may differ in a detail not shown here. Identical values can stand only once. The panel holds about 79,000 compounds, 15% with a hit somewhere; the sample as a whole holds those more often. Where a structure was tested more than once in an assay, its records may differ in their call. Active and inactive are the calls of the source. Cut-off read from the data, not from the text of the source: active = growth inhibition above about 70%; inactive = the rest.

assay: NCI Yeast Anticancer Drug Screen. Data for the sgs1 mgt1 strain (AID 161);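 note: 0% = growth of cultures given vehicle only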; details: S. cerevisiae sgs1 mgt1 strain, at 50.0 µM, stronger effect = higher value
In short: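 Read-out: growth inhibition vs vehicle controls. Cells: mutant yeast strain deficient in DNA damage repair.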

Row | Compound | growth inhibition
1 | CC(C)(C)CC(C)(C)c1ccc(O)cc1 | 99.8% (active)
2 | CC[n+]1c(/C=C/c2ccc(N(CCCl)CCCl)cc2)ccc2cc(I)ccc21 | 89.5% (active)
3 | CCCCCCC1CCC2CCCC(C)N12 (centres undefined) | 88.2% (active)
4 | C[N+](C)(C)CC1CCC(C[N+](C)(C)C)C1=O (centres undefined) | -4.05% (inactive)
5 | CCC[CH2][Sn]1([CH2]CCC)[O]C(=O)c2cc(C)ccc2[O]1 | 91.5% (active)
6 | COc1ccc(CC2C(=O)NC(C)C(=O)N(C)C3C(=O)N(C)C(Cc4ccc(O)c(c4)Oc4ccc(cc4)C3O)C(=O)NC(C)C(=O)NC(C)C(=O)N2C)cc1 (centres undefined) | 54.3% (inactive)
7 | CC(=O)Nc1cccc([As+](C)(c2cccc(NC(C)=O)c2)c2cccc(NC(C)=O)c2)c1 | -5.65% (inactive)
8 | COC1OC(COC(C)=O)C(OC(C)=O)C(OC(C)=O)[C]1(OC(C)=O)[Hg][O]C(C)=O (centres undefined) | 99.7% (active)
9 | CCOC(=O)C(NC(=O)C(Cc1ccc(N(CCCl)CCCl)cc1)NC(C)=O)C(C)C (centres undefined) | 37.2% (inactive) and -1.2% (inactive)
10 | CN1c2cccc[c]2[Sn]([CH3])([CH3])[c]2ccccc21 | 99.5% (active)
11 | Cc1ccc(C(=O)OC(C(=O)O)C(OC(=O)c2ccc(C)cc2)C(=O)O)cc1 (centres undefined) (tested in a mixture with another compound) | 21.2% (inactive) and 93.8% (active)
12 | CC(C)(c1ccccc1)c1ccc(O)cc1 | 99.7% (active)
13 | CC1(C)N=C(N)N=C(N)N1CCCOc1ccc(NC(=O)c2ccc(S(=O)(=O)F)cc2)cc1 | 47.8% (inactive)
14 | CC1=CC2OC3CC4OC(=O)/C=C/C=C/C(=O)OCCC(C)C(O)C(=O)OCC2(CC1O)C4(C)C31CO1 (centres undefined) | 93.2% (active)
15 | C=CCOc1cc2c(ccc1=O)-c1c(cc(OC)c(OC)c1OC)CCC2NC(C)=O (centres undefined) | 93.9% (active)
16 | c1ccc2c(c1)[As]=c1ccccc1=[As]2 (centres undefined) | 92% (active)
17 | CCC(C)(c1ccc(O)cc1)c1ccc(O)cc1 | 98.8% (active)
18 | COc1cc(C2c3cc4c(cc3[C@@H](Nc3ccc(F)cc3)C3COC(=O)[C@H]23)OCO4)cc(OC)c1O (some centres undefined) | 88.9% (active)
19 | CC(C)(C)OC(=O)NC(CSC(c1ccccc1)(c1ccccc1)c1cccs1)C(=O)O (centres undefined) | 96.5% (active)
20 | CCOP(=S)(OCC)OC(c1ccc(Cl)cc1)c1ccc(Cl)cc1 | 0.25% (inactive)

Row | Compound | growth inhibition
21 | COc1ccc(OC)c(C=O)c1 | -11.7% (inactive)
22 | CC(=O)Oc1cccc2c1CC(C[Se]c1ccccc1)C(=O)O2 (centres undefined) | 70.2% (active)
23 | CCOC(=S)S | 99.5% (active)
24 | CC(NCCN(C)C)C1CC2CCCCN2C1 (centres undefined) | 15.7% (inactive)
25 | Nc1ncc(CCCCc2ccc(NC(=O)Nc3ccc(S(=O)(=O)F)cc3)cc2)c(N)n1 | 99.2% (active)
26 | CC#N.FC(F)(F)C#CC(F)(F)F.FC(F)(F)C#CC(F)(F)F.FC(F)(F)C#CC(F)(F)F.[W] | 99.7% (active)
27 | [Cl][Hg][CH2]CC1CC=CCC1 (centres undefined) | 99.6% (active)
28 | CC(=O)O[C@H]1CC[C@H]2[C@@H]3CCC4=CC(=O)CC[C@@H]4[C@H]3CC[C@]12C | 97.8% (active)
29 | c1ccc(P(CCP(c2ccccc2)c2ccccc2)CCP(c2ccccc2)c2ccccc2)cc1 | 91% (active)
30 | Cc1cc(NCc2ccccc2)c2ccccc2[n+]1CCCCCCCCCC[n+]1c(C)cc(NCc2ccccc2)c2ccccc21 | 92% (active)
31 | CCCCC(CC)CNP(=S)(NCC(CC)CCCC)NCC(CC)CCCC (centres undefined) | 6.25% (inactive)
32 | Nc1c(Br)cc(Br)c2c1C(=O)c1ccccc1C2=O | 11.6% (inactive)
33 | O=[N+]([O-])/C=C/c1cc2c(cc1Br)OCO2 | 97.9% (active)
34 | CC(Br)CN(CC(C)Br)c1ccc2c(c1)Cc1ccccc1-2 (centres undefined) | 93.2% (active)
35 | c1ccc2c[n+](CCCCCCCCCC[n+]3ccc4ccccc4c3)ccc2c1 | 90.5% (active)
36 | CCC[CH2][Sn]([N]=C=S)([N]=C=S)[N]=C=S.O=P(c1ccccc1)(c1ccccc1)c1ccccc1.O=P(c1ccccc1)(c1ccccc1)c1ccccc1 | 83.2% (active)
37 | CN(CCC(N)CC(=O)NC1C=CC(n2ccc(N)nc2=O)OC1C(=O)O)C(=N)N (centres undefined) | 90.9% (active)
38 | O=C1C=CC(=O)N1c1cccc2ccccc12 (tested in a mixture with another compound) | 9.1% (inactive)
39 | CN(C)c1ccc(N=Cc2c([O-])ccc3ccccc23)cc1.[C-]#[O+].[C-]#[O+].[Ir] | 78.3% (active)
